From PubChem
Rab9 prom act – qHTS Assay for Rab9 Promoter Activators | Huh7 Rab9 promoter-luciferase reporter, luminescence, 24 h | Potency, µM (doses to about 9.22 µM), without a hit: top-dose activation, negative = inhibition, actives largely listed as activators | 320,000 tested, 2.8% active | AID 485297, 2010; also: % of control where 0% means no effect; nearly all actives have a fitted effect of over 60% in size
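Huh7 cells stably carrying a Rab9 promoter-luciferase reporter, 1500 cells per well in OP-MEM I with 10% FBS, treated with compound 24 hours at 37C. Luciferase activity read by luminescence after 10 minutes with Amplite reagent.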
SMN2 splice up – qHTS Assay for Enhancers of SMN2 Splice Variant Expression; HEK293 SMN2-luciferase splicing reporter, luminescence, 30-36 h; Potency, µM (titrated, usually from 46.1 µM), for the others: at the highest dose activity change, positive = activation, most hits filed as activators; 210,000 tested, 2.8% active; AID 1458, 2008; also: % of control where 0% means no effect; nearly all actives have a fitted effect of over 55% in size
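HEK293 cells carry an SMN2 […]–luciferase reporter in which exon 7 inclusion puts luciferase in frame. Cells were plated 10-12 h before compound addition, then incubated 30-36 h at 37C. ONE-Glo luminescence was read; sodium butyrate at 4.5 mM final served as control.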
FLuc modulator – qHTS profiling assay for firefly luciferase inhibitor/activator using purifed enzyme and Km concentrations of substrates (counterscreen for miR-21 project); Luciferin 4-monooxygenase (Photinus pyralis), P08659; purified FLuc, Km substrates, luminescence inhibition; Potency, µM (top dose mostly 57.5 µM), inactives show at the top dose activity change, negative = inhibition, usual class: inhibitors; 360,000 tested, 6.9% active; AID 588342, 2011;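 also: plate controls were vehicle for no effect and reference inhibitor for full effect; nearly all actives have a fitted effect of over 55% in size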
Target sequence (P08659 whole entry, looked up): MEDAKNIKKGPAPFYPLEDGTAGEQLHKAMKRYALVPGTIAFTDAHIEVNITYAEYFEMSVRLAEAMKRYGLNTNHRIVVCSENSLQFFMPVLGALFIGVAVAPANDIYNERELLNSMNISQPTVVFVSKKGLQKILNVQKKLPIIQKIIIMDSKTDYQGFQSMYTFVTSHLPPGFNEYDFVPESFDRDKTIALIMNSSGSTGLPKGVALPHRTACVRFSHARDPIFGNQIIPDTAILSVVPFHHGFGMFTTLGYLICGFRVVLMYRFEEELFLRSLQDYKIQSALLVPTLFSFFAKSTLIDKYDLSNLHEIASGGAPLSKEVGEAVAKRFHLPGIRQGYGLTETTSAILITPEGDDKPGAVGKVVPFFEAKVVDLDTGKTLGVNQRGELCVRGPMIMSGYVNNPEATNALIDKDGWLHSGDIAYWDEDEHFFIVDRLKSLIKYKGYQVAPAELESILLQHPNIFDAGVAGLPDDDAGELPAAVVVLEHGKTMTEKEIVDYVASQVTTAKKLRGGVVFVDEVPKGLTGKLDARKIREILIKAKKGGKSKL
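Purified P. pyralis luciferase (10nM final) with 10uM D-luciferin and 10uM ATP (Km levels) in 50mM Tris acetate pH 7.5, 10mM Mg acetate, 0.01% Tween-20, 0.05% BSA; qHTS 6-point titration, ~60 µM downward; luminescence read.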
KinaseGlo FLuc – Counterscreen for Luciferase (Kinase-Glo TM) Inhibition. Luciferin 4-monooxygenase (Photuris pensylvanica), Q27757. Kinase-Glo luciferase, ATP luminescence, 8 min. Potency, µM (series often up to 38.3 µM), inactives show at the highest dose activity change, negative = inhibition, usual class: inhibitors. 200,000 tested, 0.28% active; also: % is scaled to controls: 0 for no effect and ±100 for the full control effect; nearly all actives have a fitted effect of over 60% in size
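Recombinant Kinase-Glo luciferase, 10 uM ATP (linear range), luciferin; imidazole pH 7.2 / KCl / MgCl2 / Tween / BSA buffer; 8 min RT; luminescence.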
NPC1 promoter act – qHTS Assay for NPC1 Promoter Activators | Huh7 NPC1 promoter luciferase reporter, 24 h | AID 485313, 2010 | 320,000 tested, 2.4% active | Potency, µM (top dose mostly 9.22 µM), for the others: top-dose activation, usual class: activators; also: % of control where 0% means no effect; nearly all actives have a fitted effect of over 60% in size
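Compounds in DMSO were transferred onto Huh7 NPC1-luciferase reporter cells pre-incubated 2 h; after 24 h at 37 °C, Amplite reagent was dispensed and luminescence recorded 10 min later.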
ELG1 genotox – qHTS screen for small molecules that induce genotoxicity in human embryonic kidney (HEK293T) cells expressing luciferase-tagged ELG1; HEK293T ELG1-luciferase reporter, luminescence, 16 h; Potency, µM (series often up to 46 µM), inactives show top-dose activity change, positive = activation, usual class: activators; 330,000 tested, 1.3% active; also: % of control where 0% means no effect; nearly all actives have a fitted effect of over 60% in size
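HEK293T cells expressing luciferase-tagged ELG1 were exposed to compound or DMSO vehicle for 16 hr at 37 °C and 5% CO2. Luciferase activity was then measured with ONE-Glo after 30 min at room temperature.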
The depositor's hits bear a star; ? = inconclusive; / = no result shown; [ ] = another dose, or the depositor's remark. An excerpt weighted towards active compounds, which were near 7.5% of everything screened. Calls follow the shape of the dose curve; as a rule, active = well fitted curve in the direction sought with a large enough effect; inconclusive = small, poorly fitted or top-dose-only effect, or another doubt; inactive = no such curve, though single readings can be large; an effect the other way counts as inactive or inconclusive. Potency is read from the fitted curve at half-maximal effect.

SMILES | Rab9 prom act | SMN2 splice up | FLuc modulator | KinaseGlo FLuc | NPC1 promoter act | ELG1 genotox
O=[N+]([O-])c1cccc(-c2ccc(C(=S)N3CCOCC3)o2)c1 | 1.1µM* | 11µM* | 3µM* | -1% | 2.8µM* | ?
Clc1ccc(-c2nc(Cc3ccccc3)no2)cc1 | ? | 0% | 12µM* | 1% | ? | 21µM*
Cc1ccc(N2CC(NC(=O)c3cc4ccccc4o3)CC2=O)cc1C (configuration not stated) | / | / | 1% | / | / | /
CCN(CC)C(=O)CSc1ncnc2c1nnn2-c1ccc(F)cc1 | -2% | -10% | 13µM* | 0% | -1% | 2%
COc1cccc(C2C(=O)c3ccccc3C2=O)c1 | 5% | / | 27µM* | / | -8% | 2%
CCC(=O)N1CCc2cc(Br)cc(S(=O)(=O)CCC(=O)NCCc3cccc(C)c3)c21 | / | / | -9% | / | / | /
COc1ccccc1NC(=O)Nc1nnc(C(C)C)s1 | ? | 22µM* | 17µM* | 0% | ? | ?
Cc1ccc(N2CCN(C(=O)CCS(=O)(=O)c3cc4c(cc3Cl)NC(=O)CO4)CC2)c(C)c1 | / | / | -3% | / | / | /
Cn1cccc1C(=O)OCc1nc2ccccc2c(=O)[nH]1 | / | / | / | / | / | 6%
COc1ccc(C2=C(C)C(N3CCC(C(=O)Nc4ccccc4F)CC3)=NS2(=O)=O)cc1 | / | / | -2% | / | / | /
Cc1cccc(Cn2c(=O)n(-c3ccccc3C)c(=O)c3c2c2cc(C)ccc2n3C)c1 | / | / | 4% | / | / | /
CCCN(CCC)CCCNC(=O)C1CCN(c2nc3ccc(CC)cc3s2)CC1 | / | 28% | 12µM* | / | / | /
COc1ccccc1CNc1ccc(-c2nc(C(C)C)no2)cc1[N+](=O)[O-] | / | / | 12µM* | / | / | /
Cc1cccc(NC(=O)c2sc(-n3nc(C)c(CCC(C)C)c3C)nc2C)c1 | / | / | -6% | / | / | /
Cc1ccc(C(=O)Nc2c(C)nc3ccccn3c2=O)cc1 | / | / | -11% | / | / | /
O=c1[nH]c(SCc2nc3c(cnn3-c3ccccc3)c(=O)[nH]2)nc2ccccc12 | 2µM* | 18µM* | ? | -1% | ? | 8%
Cc1cccc(NC(=O)N2CCN(Cc3ccccc3)CC2)c1 | 20% | 18% | 17µM* | -3% | 21% | 10%
O=C(NCCc1ccccc1)c1ccc2c(c1)CCN2S(=O)(=O)c1ccc(Cl)cc1 | / | 9% | -7% | / | / | /
CCSc1ccc(/C(N)=N/OC(=O)c2cccs2)cn1 | ? | / | 6µM* | / | ? | 13µM*
Cc1ccc(-c2noc(CCCc3ccccc3)n2)cc1 | 10% | 5% | 24µM* | -3% | 29% | 14%
CSc1cccc(NC(=O)Nc2ccccc2)c1 | 29% | ? | 13µM* | -5% | 29% | ?
CCCN(c1c(C)n(C)n(-c2ccccc2)c1=O)S(=O)(=O)c1ccc(C)cc1 | / | 25% | -2% | / | / | /
O=C(NCCc1nc2ccccc2[nH]1)c1cc([N+](=O)[O-])cc([N+](=O)[O-])c1 | 17% | -2% | -3% | -1% | 3% | -2%
COC(=O)N1CCC[C@@]2(CCN(c3ccccn3)C2)C1 | / | 3% | / | -1% | / | /
COc1ccc(C(=O)Nc2ccccc2C(=O)OCc2cc(=O)n3c4c(sc3n2)CCCC4)cc1 | / | / | -6% | / | / | /
SMILES | Rab9 prom act | SMN2 splice up | FLuc modulator | KinaseGlo FLuc | NPC1 promoter act | ELG1 genotox
CNC(=O)[C@H](Cc1c[nH]c2ccccc12)NC(=O)[C@@H](CC(=O)NO)CC(C)C | / | 0% | / | / | / | /
c1ccc(Cc2nnc3sc(-c4ccncc4)nn23)cc1 | -4% | -4% | -2% | 2% | 1% | -6%
c1ccc(C[n+]2c(-c3ccccc3)csc2Nc2ccccc2)cc1 | -1% | -17% | -11% | 0% | 1% | -4%
c1cc2c3c(c1)c1c(n3CCNC2)CCCC1 | / | / | / | -1% | / | /
CCOC(=O)c1sc2nc3n(c(=O)c2c1C)CCCCC3 | ? | 7% | 15µM* | 2% | ? | ?
COc1ccc(NC(=O)/C=C/c2ccccc2)cn1 | 2.5µM* | 10%[1.84 µM] | 8.5µM* | -2% | 3.5µM* | ?
O=C(OC[C@@H](O)CO)c1ccccc1Nc1ccnc2cc(Cl)ccc12 | / | -13%[20.6 µM] | / | 2%[17.1 µM] | / | /
CCC(=O)[C@@]1(C)[C@H](C)C[C@@H]2[C@@H]3CCC4=CC(=O)C=C[C@@]4(C)[C@H]3[C@H](O)C[C@]21C | / | 3%[20.6 µM] | / | 0%[17.1 µM] | / | /
Cc1ccc(CNC(=O)CSc2ccsc2[N+](=O)[O-])cc1 | 1.4µM* | ? | ? | 0% | ? | ?
Cc1cc(C)nc(NC(=O)c2ccc(Cl)cc2[N+](=O)[O-])c1 | 0% | 11% | -5% | 2% | 4% | 1%
COc1ccccc1NC(=O)CCS(=O)(=O)c1ccc2nc(C)sc2c1 | / | / | -1% | / | / | /
O=C(Nc1cccc(Cn2cccn2)c1)c1cc2c(s1)CCCC2 | 0.35µM* | ? | ? | -27% | 0.11µM* | ?
c1ccc(Cn2c(-c3cccs3)nc3nc4ccccc4nc32)cc1 | 4% | -5% | 15µM* | -1% | 16% | 4%
CCN1CCN(Cc2c(O)ccc3cc(-c4ccc(OC)cc4)c(=O)oc23)CC1 | / | / | -15% | / | / | /
CC1=CC(C)=Nc2ccc(C)cc2N1 | 9% | 1% | 15µM* | -2% | 8% | 7.1µM*
Oc1c(Br)cc(Br)cc1-c1nc2ccccc2s1 | / | -4% | 7.6µM* | / | / | /
O=C(CSc1n[nH]c(=O)n1C1CC1)c1ccc2c(c1)OCCO2 | ? | / | 13µM* | / | ? | 15%
Oc1ccc(Cl)cc1-c1cc(-c2ccco2)[nH]n1 | 26% | 3% | 19µM* | -2% | 28% | -4%
CCCNC(=O)c1cc2cc([N+](=O)[O-])ccc2s1 | -8% | -13% | 0% | 1% | -2% | 0%
O=C(Cn1ncc(N2CCCC2)c(Cl)c1=O)c1ccc(Cl)cc1 | 1.4µM* | 13µM* | 21µM* | 4% | 2.5µM* | ?
CCc1ccc(Nc2nnc(SCC(=O)Nc3cccc(S(=O)(=O)NC4=NCCCCC4)c3)s2)cc1 | ? | 13µM* | 0.48µM* | -10% | ? | -10%
COc1ccc(NS(=O)(=O)c2ccc3c(c2)CCCN3C(=O)C2CCC2)cc1OC | / | / | -5% | / | / | /
C=CCN1C(=O)c2ccc(C(=O)N3CCN(c4ccccc4OC)CC3)cc2C1=O | -4% | / | 7% | / | -1% | -1%
